Screening data (PubChem BioAssay)
The sample as a whole holds a higher share of hits than the screen did.
DAT uptake mod – changed hDAT dopamine uptake under cocaine IC80, either direction, primary screen, cocaine antagonist project, cell-based, LLC-PK1 hDAT, [14C]-dopamine uptake, MLSMR. Sodium-dependent dopamine transporter (Homo sapiens), Q01959. LLC-PK1 hDAT cells, [14C]-dopamine uptake with cocaine IC80; actives deviate in either direction. B-score at 10 µM. hit rate 1.3% among 110,000;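 active means Z score or B-score, a plate-position-corrected score, falls beyond the plate's 99.7% confidence bounds, in either direction; inactive means both scores lie inside the 99.7% bounds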;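 further: scored against the spread of the other compound wells on the same plate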
D1 mod – D1 CRE-luciferase signal change, two-sided – cell-based, HEK293 D1, dopamine EC30, D1 allosteric modulator project, primary screen; D(1A) dopamine receptor (Homo sapiens), P21728; dopamine EC30 potentiation; actives deviate in either direction; B-score at 10 µM; hit rate 5.9% among 58,000; AID 641, 2007;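 active means luminescence count or its row- and column-corrected plate score outside the 99.7% band of the plate's sample wells, on either side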
ROCK2 blocker – inhibitors of human ROCK2 kinase, primary screen, biochemical, high-throughput, luminescence | Rho-associated protein kinase 2 (Homo sapiens), O75116 | purified ROCK2, Kinase-Glo ATP depletion luminescence | inhibition, % at 6 µM | hit rate 0.35% among 60,000 | AID 604, 2007;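 active means inhibition above the screen-wide mean inhibition plus 3 SD, cut at about 18% in these data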;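 further: plate controls were DMSO wells for no effect and Y-27632 control wells after no-enzyme background subtraction for full effect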
JNK3 inh – JNK3 kinase activity inhibitors, primary screen, biochemical, human, purified enzyme. HTS. Mitogen-activated protein kinase 10 (Homo sapiens), P53779. hit rate 0.61% among 60,000. inhibition, % at 8 µM. AID 746, 2007; in the data active means inhibition above about 17%;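 further: 0% = DMSO and 100% = reference inhibitor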
Target sequence (P53779 whole entry, looked up): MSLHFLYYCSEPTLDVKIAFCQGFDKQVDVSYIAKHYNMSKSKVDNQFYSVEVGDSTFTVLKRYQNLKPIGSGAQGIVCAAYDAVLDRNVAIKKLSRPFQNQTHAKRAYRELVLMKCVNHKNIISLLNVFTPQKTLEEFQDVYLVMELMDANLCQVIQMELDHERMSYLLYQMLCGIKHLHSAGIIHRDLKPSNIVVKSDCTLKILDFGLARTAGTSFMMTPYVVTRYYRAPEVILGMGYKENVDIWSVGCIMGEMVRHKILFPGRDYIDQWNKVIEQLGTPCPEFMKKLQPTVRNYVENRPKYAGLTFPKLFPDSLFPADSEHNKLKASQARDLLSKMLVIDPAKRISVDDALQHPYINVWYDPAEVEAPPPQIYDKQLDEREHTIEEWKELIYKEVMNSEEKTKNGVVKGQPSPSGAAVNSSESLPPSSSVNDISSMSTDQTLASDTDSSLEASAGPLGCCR
PKA inh – inhibitors of human PKA kinase activity, primary screen, biochemical, ATP-depletion luminescence, Kemptide substrate; cAMP-dependent protein kinase catalytic subunit alpha (Homo sapiens), P17612; PKA Kemptide phosphorylation, Kinase-Glo ATP luminescence; inhibition, % at 6 µM; hit rate 0.1% among 65,000; AID 524, 2006;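 active means inhibition above the screen-wide mean inhibition plus 3 SD, cut at about 21% in these data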
D1 PAM confirm – D1 receptor positive allosteric modulators, retest, confirmation, cell-based, HEK293 D1, CRE-luciferase, duplicate. AID 642, 2007. dopamine EC30 potentiation; stronger effect = higher value. luminescence at 10 µM. hit rate 88% among 2,200. shares compounds with D1 mod;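 active means luminescence in either of two replicates above the same-plate mean plus 3 SD of the low-dose dopamine control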
D1 ag no DA – D1 receptor agonism without dopamine, confirmation, mechanism study for D1 allosteric modulator project, cell-based, HEK293 D1, CRE-luciferase, secondary assay 1. shares compounds with D1 mod. luminescence, no dopamine; stronger effect = higher value. luminescence at 10 µM. hit rate 0.8% among 1,900. AID 646, 2007; in the data active means luminescence above about 3900
Isoprot counter – counter-screen for D1 modulators: isoproterenol response in HEK293 cells. shares compounds with D1 mod. HEK293 D1 CRE-luciferase, isoproterenol EC30 counter-screen. calls only at 10 µM. hit rate 63% among 2,200. AID 647;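 active means luminescence in either replicate above plate mean of wells with a partly effective reference agonist dose plus 3 SD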;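 further: isoproterenol raises cAMP through native beta-adrenoceptor Gs so signal bypasses D1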
An asterisk follows results filed as active.

Results for CC(C)[C@@]1(NC(=O)[C@@H]2C[C@@H]3c4cccc5[nH]cc(c45)C[C@H]3N(C)C2)O[C@@]2(O)[C@@H]3CCCN3C(=O)[C@H](Cc3ccccc3)N2C1=O ?
DAT uptake mod: 3.6*; D1 mod: 36*; ROCK2 blocker: -2; JNK3 inh: -7; PKA inh: -2; D1 PAM confirm: 27264*; D1 ag no DA: 22332*; Isoprot counter: active

Results for CC(=O)c1c(O)n(C)c(=S)n(-c2ccccc2)c1=O ?
DAT uptake mod: -0.21; D1 mod: 3.1*; ROCK2 blocker: 7; JNK3 inh: 1; PKA inh: 4; D1 PAM confirm: 10036*; D1 ag no DA: 1820; Isoprot counter: inactive

Results for O=C(CCN1C(=O)COc2ccccc21)N1CCC2(CC1)OCCO2 ?
DAT uptake mod: 0.31; D1 mod: 3.8*; ROCK2 blocker: 6; JNK3 inh: -9; PKA inh: 9; D1 PAM confirm: 5480; Isoprot counter: inactive

What do the screens show for `CC(C)[C@@]1(NC(=O)[C@@H]2C=C3c4cccc5[nH]cc(c45)C[C@H]3N(C)C2)O[C@@]2(O)[C@@H]3CCCN3C(=O)[C@H](Cc3ccccc3)N2C1=O`?
D1 mod: 34*; ROCK2 blocker: 13; JNK3 inh: -6; PKA inh: -6; D1 PAM confirm: 18320*; D1 ag no DA: 19392*; Isoprot counter: active

How did CC(=NCc1cccnc1)c1c(O)n(Cc2ccccc2)c(=O)[nH]c1=O do in these assays?
DAT uptake mod: 1.5; D1 mod: 2.1; ROCK2 blocker: 1; JNK3 inh: 5; PKA inh: -1

What do the screens show for `CCOC(=O)c1c(C)n(Cc2ccccc2)c2ccc(OCC(O)Cn3nc(C)cc3C)cc12` (stereo not given)?
DAT uptake mod: 0.64

How did CCC1(CC)C(=O)NC(=NCCc2c[nH]c3ccccc23)NC1=O do in these assays?
DAT uptake mod: -2.2; D1 mod: 4.8*; ROCK2 blocker: -3; JNK3 inh: 0; PKA inh: -6; D1 PAM confirm: 6976*; D1 ag no DA: 1520; Isoprot counter: inactive

What do the screens show for `N=C1C(c2ccccc2)=C(O)CN1Cc1ccco1`?
DAT uptake mod: -0.54; D1 mod: -0.36; ROCK2 blocker: -4; JNK3 inh: 7; PKA inh: -1

What do the screens show for `COC(=O)c1c(C)[nH]c(C(=O)C(Cc2ccccc2)N(C)C)c1C` (stereo not given)?
DAT uptake mod: -0.32; D1 mod: 9.7*; ROCK2 blocker: 5; JNK3 inh: 4; PKA inh: 8; D1 PAM confirm: 4780; D1 ag no DA: 1584; Isoprot counter: inactive

Results for CCOC(=O)C1=C(N)OC2=C(C(=O)CCC2)C12C(=O)N1c3c(ccc(C)c32)C(C)=CC1(C)C (stereo not given) ?
DAT uptake mod: 0.28; D1 mod: -0.38; ROCK2 blocker: 3; JNK3 inh: -4; PKA inh: 8

Results for CCCCn1c(O)c(C(C)=NC(C)c2ccccc2)c(=O)[nH]c1=O (stereo not given) ?
DAT uptake mod: 0.021; D1 mod: 9.7*; ROCK2 blocker: 2; JNK3 inh: -5; PKA inh: 0; D1 PAM confirm: 17520*; D1 ag no DA: 1544; Isoprot counter: active

What do the screens show for `CC1N(O)C2CCCCCC2N1O` (stereo not given)?
DAT uptake mod: -0.66; D1 mod: 0.73; ROCK2 blocker: 4; JNK3 inh: -3; PKA inh: 4
